According to PubChem BioAssay (Tox21):
“And” between values parts separate entries of the source, which are not always exact repeats. Equal entries are not always repeated. Inconclusive results are not listed. The source holds several records for some structures; these can differ, active in one and inactive in another. The source made the active and inactive calls. The call rests on the fitted dose curve; in most records, active means well fitted curve in the direction sought with a large enough effect in the repeat runs; inconclusive means weak or mixed curves; inactive means no such curve, though single readings can be large; an effect the other way counts as inactive or inconclusive.

Assays:
[1] = A CellTox Green Cytotoxicity Assay to monitor cytotoxicity in HEK293 cells - 32 hour (AID 1224881); further: nearly all actives have a fitted effect of over 40% in size; further: potency means the concentration at half of the fitted maximal effect
Procedure, shortened: (§1)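 Nonlytic real-time cytotoxicity: HEK293 + CellTox Green reagent plated, 5 h preincubation, pintool compound addition (23 nL in DMSO), 37 C for 40 h, fluorescence measured at successive time points.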

[2] = A CellTox Green Cytotoxicity Assay to monitor cytotoxicity in HepG2 cells - 0 hour (AID 1224882); further: nearly all actives have a fitted effect of over 35% in size
Procedure, shortened: (§2)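 Read-out is fluorescence of a cyanine dye excluded from live cells that stains DNA of dead HepG2 cells, with signal proportional to cytotoxicity. Plates were read at 0, 8, 16, 24, 32 and 40 h after compound addition.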

[3] = A CellTox Green Cytotoxicity Assay to monitor cytotoxicity in HEK293 cells - 8 hour (AID 1224884); further: nearly all actives have a fitted effect of over 35% in size; further: potency means the concentration at half of the fitted maximal effect
Procedure, shortened: as §1

[4] = qHTS RealTime-Glo MT Cell Viability Assay in HepG2 cells - 16 hour (AID 1224885); further: nearly all actives have a fitted effect of over 50% in size; further: potency means the concentration at half of the fitted maximal effect
Procedure, shortened: (§3)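 Cell number in HepG2 cultures estimated from NanoLuc luminescence generated by metabolic reduction of a prosubstrate by living cells. The homogeneous, nonlytic format allowed repeated reads at 0, 8, 16, 24, 32 and 40 h of compound exposure.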

[5] = qHTS RealTime-Glo MT Cell Viability Assay in HEK293 cells - 24 hour (AID 1224886); further: nearly all actives have a fitted effect of over 50% in size; further: potency means the concentration at half of the fitted maximal effect; on activity change, negative = cytotoxicity: top concentration of the series differs between compounds
Procedure, shortened: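 Homogeneous bioluminescent viability format in HEK293 cells (600 cells/well). Following 5 h at 37 C/5% CO2, 23 nL compound was pintooled; the signal was measured repeatedly during 40 h incubation.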

[6] = qHTS RealTime-Glo MT Cell Viability Assay in HEK293 cells - 8 hour (AID 1224887); further: nearly all actives have a fitted effect of over 50% in size; further: potency means the concentration at half of the fitted maximal effect; on activity change, negative = cytotoxicity: top concentration of the series differs between compounds
Procedure, shortened: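 Cells were seeded together with NanoLuc luciferase and a prosubstrate that viable cells reduce to a luciferase substrate. After a 5 h incubation at 37 C/5% CO2, compounds were added and luminescence was measured repeatedly during 40 h of treatment.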

[7] = A CellTox Green Cytotoxicity Assay to monitor cytotoxicity in HEK293 cells - 16 hour (AID 1224888); further: nearly all actives have a fitted effect of over 35% in size
Procedure, shortened: as §1

[8] = qHTS RealTime-Glo MT Cell Viability Assay in HepG2 cells - 0 hour (AID 1224889); further: nearly all actives have a fitted effect of over 50% in size
Procedure, shortened: as §3

[9] = A CellTox Green Cytotoxicity Assay to monitor cytotoxicity in HepG2 cells - 8 hour (AID 1224890); further: nearly all actives have a fitted effect of over 45% in size
Procedure, shortened: as §2

[10] = A CellTox Green Cytotoxicity Assay to monitor cytotoxicity in HepG2 cells - 32 hour (AID 1224883); further: nearly all actives have a fitted effect of over 50% in size; further: potency means the concentration at half of the fitted maximal effect
Procedure, shortened: as §2
On the % scale 0 is the no-effect control and ±100 the full control effect.

O=C=NC1CCCCC1
inactive: Potency [1] | Potency [2] | Potency [3] | Potency [4] | Potency [5] | Potency [6] | Potency [7] | outcome [8] | Potency [9]

CCC1(CC)C(=O)NC(=O)NC1=O
inactive: Potency [1] | Potency [2] | Potency [3] | Potency [4] | Potency [5] | Potency [6] | Potency [7] | outcome [8] | Potency [9]

Clc1ccccc1
inactive: Potency [1] | Potency [2] | Potency [3] | Potency [4] | Potency [5] | Potency [6] | Potency [7] | outcome [8] | Potency [9]

Cc1nc2ccccc2c(=O)n1-c1ccccc1Cl
inactive: Potency [1] | Potency [2] | Potency [10] | Potency [3] | Potency [7] | Potency [9]
active: Potency [6] 24 µM

COc1ccc2c(c1OC)C(=O)O[C@H]2[C@@H]1c2cc3c(cc2CCN1C)OCO3
inactive: Potency [1] | Potency [2] | Potency [3] | Potency [4] | Potency [5] | Potency [6] | Potency [7] | outcome [8] | Potency [9]

CCOC(=O)c1cncn1C(C)c1ccccc1 (stereo not drawn)
inactive: Potency [1] | Potency [2] | Potency [3] | Potency [4] | Potency [5] | Potency [6] | Potency [7] | outcome [8] | Potency [9]

Nc1ccc2c(c1)Cc1ccccc1-2
inactive: Potency [1] | Potency [2] | Potency [10] | Potency [3] | Potency [4] | Potency [6] | outcome [8] | Potency [9]

CCC(C)(C)c1ccc(O)c(C(C)(C)CC)c1
active: Potency [1] 48.5 µM and 13.8 µM | Potency [10] 30.6 µM | Potency [5] 43.2 µM | Potency [6] 24.3 µM
48.5 µM (active) and inactive: Potency [3]
inactive: Potency [2] | outcome [8]

CN1CC[C@]23c4c5ccc(O)c4O[C@H]2[C@@H](O)CC[C@H]3[C@H]1C5
inactive: Potency [1] | Potency [2] | Potency [3] | Potency [4] | Potency [5] | Potency [6] | Potency [7] | outcome [8] | Potency [9]

O=C(O)C(O)C(O)C(=O)O (stereo not drawn)
inactive: Potency [1] | Potency [2] | Potency [3] | Potency [4] | Potency [5] | Potency [6] | Potency [7] | outcome [8] | Potency [9]

CCCCOC(=O)CCC(=O)OCCCC
inactive: Potency [1] | Potency [2] | Potency [3] | Potency [4] | Potency [5] | Potency [6] | Potency [7] | outcome [8] | Potency [9]

COP(=O)(OC)OC(Br)C(Cl)(Cl)Br (stereo not drawn)
inactive: Potency [1] | Potency [2] | Potency [10] | Potency [3] | Potency [4] | Potency [6] | outcome [8] | Potency [9]

CC(C)(c1ccccc1)c1cc(-n2nc3ccccc3n2)c(O)c(C(C)(C)c2ccccc2)c1
inactive: Potency [1] | Potency [2] | Potency [3] | Potency [4] | Potency [5] | Potency [6] | Potency [7] | outcome [8] | Potency [9]

COc1cc(CC(C)N)c(OC)cc1Br (stereo not drawn)
inactive: Potency [1] | Potency [2] | Potency [3] | Potency [4] | Potency [5] | Potency [6] | Potency [7] | outcome [8] | Potency [9]

CCC1(C2=NCCN2)Cc2ccccc2O1 (stereo not drawn)
inactive: Potency [1] | Potency [2] | Potency [3] | Potency [4] | Potency [5] | Potency [6] | Potency [7] | outcome [8] | Potency [9]

CCOP(=O)(O)C(N)=O
inactive: Potency [1] | Potency [2] | Potency [3] | Potency [4] | Potency [5] | Potency [6] | Potency [7] | outcome [8] | Potency [9]

CCN(C(C)=O)c1cccc(-c2ccnc3c(C#N)cnn23)c1
inactive: Potency [1] | Potency [2] | Potency [3] | Potency [4] | Potency [5] | Potency [6] | Potency [7] | outcome [8] | Potency [9]

ClCc1ccccc1Cl
inactive: Potency [1] | Potency [2] | Potency [3] | Potency [4] | Potency [5] | Potency [6] | Potency [7] | outcome [8] | Potency [9]

NP(N)(=O)NC(=O)c1ccc(F)cc1
inactive: Potency [1] | Potency [2] | Potency [3] | Potency [4] | Potency [5] | Potency [6] | Potency [7] | outcome [8] | Potency [9]

O=C1c2ccccc2C(=O)N1SC(Cl)(Cl)Cl
inactive: Potency [2] | Potency [3] | Potency [7] | outcome [8] | Potency [9]
active: Potency [1] 21.6 µM and 8.71 µM | Potency [10] 24.2 µM and 12.3 µM | Potency [4] 19.5 µM

CC(C)[C@@H](C(=O)O[C@@H](C#N)c1cccc(Oc2ccccc2)c1)c1ccc(Cl)cc1
inactive: Potency [1] | Potency [2] | Potency [10] | Potency [3] | Potency [4] | Potency [7] | outcome [8] | Potency [9]

CCCC1CCCCN1 (stereo not drawn)
inactive: Potency [1] | Potency [2] | Potency [10] | Potency [3] | Potency [4] | Potency [6] | outcome [8] | Potency [9]

Nc1ccccc1C(=O)OCC(O)CO (stereo not drawn)
inactive: Potency [1] | Potency [2] | Potency [10] | Potency [3] | Potency [4] | Potency [6] | outcome [8] | Potency [9]

CCCCCBr
inactive: Potency [1] | Potency [2] | Potency [10] | Potency [3] | Potency [4] | Potency [7] | outcome [8] | Potency [9]

O=C(Cc1ccccc1)c1ccccc1
inactive: Potency [1] | Potency [2] | Potency [10] | Potency [4] | Potency [5] | Potency [6] | outcome [8]

Cc1ncc(C[n+]2csc(CCO)c2C)c(N)n1
inactive: Potency [1] | Potency [2] | Potency [10] | Potency [3] | Potency [4] | Potency [6] | outcome [8] | Potency [9]

O=C(O)c1ccc(=O)[nH]c1
inactive: Potency [1] | Potency [2] | Potency [10] | Potency [3] | Potency [4] | Potency [6] | outcome [8] | Potency [9]

Nc1c(Br)cc(Br)c2c1C(=O)c1ccccc1C2=O
inactive: cytotoxicity increase [1] -1.22% [at 15.8 µM] | cytotoxicity [2] -4.24% [at 15.8 µM] | cytotoxicity increase [10] -5.33% [at 15.8 µM] | cytotoxicity increase [3] -10.2% [at 15.8 µM] | activity change, negative = cytotoxic [4] -7.09% [at 15.8 µM] | activity change, negative = cytotoxicity [8] -16.3% [at 15.8 µM] | cytotoxicity increase [9] -5.92% [at 15.8 µM]

CC(C)C1(C)N=C(c2ncccc2C(=O)O)NC1=O (stereo not drawn)
inactive: Potency [1] | Potency [2] | Potency [3] | Potency [4] | Potency [5] | Potency [6] | Potency [7] | outcome [8] | Potency [9]

O=CC=O
inactive: Potency [1] | Potency [2] | Potency [10] | Potency [4] | Potency [5] | Potency [6] | Potency [7] | outcome [8] | Potency [9]

C=C(C)C(=O)OCCCCOC(=O)C(=C)C
inactive: Potency [1] | Potency [2] | Potency [3] | Potency [4] | Potency [5] | Potency [6] | Potency [7] | outcome [8] | Potency [9]

CN(C)C(=O)Nc1cccc(OC(=O)NC(C)(C)C)c1
inactive: Potency [1] | Potency [2] | Potency [10] | Potency [4] | Potency [5] | Potency [6] | Potency [7] | outcome [8] | Potency [9]

C[N+]1(CCC(C(N)=O)(c2ccccc2)c2ccccc2)CCCCC1
inactive: Potency [1] | Potency [2] | Potency [3] | Potency [4] | Potency [5] | Potency [6] | Potency [7] | outcome [8] | Potency [9]

Clc1ccc2ccccc2c1
inactive: Potency [2] | Potency [10] | Potency [4] | outcome [8] | Potency [9]
active: Potency [1] 50.5 µM

O=C(N/N=C/c1ccc([N+](=O)[O-])o1)c1cc([N+](=O)[O-])cc([N+](=O)[O-])c1O
inactive: Potency [1] | Potency [2] | Potency [3] | Potency [4] | Potency [5] | Potency [6] | Potency [7] | outcome [8] | Potency [9]

CCC1(CCC(C)C)C(=O)NC(=O)NC1=O
inactive: Potency [1] | Potency [2] | Potency [10] | Potency [3] | Potency [4] | Potency [6] | outcome [8] | Potency [9]
